± gives the standard deviation.
T1: HaloTag-ATRX ADD domain (163-292)
T1 chain: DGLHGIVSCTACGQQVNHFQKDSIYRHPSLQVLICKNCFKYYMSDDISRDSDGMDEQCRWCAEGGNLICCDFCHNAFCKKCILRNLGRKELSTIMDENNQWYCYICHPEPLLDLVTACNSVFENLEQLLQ


Biological target: T1, HaloTag-ATRX ADD domain (163-292)
Test: peptide microarray binding signal (635 nm), min-max normalized on array (fraction of array maximum); higher = stronger binding
Conditions: peptide region: Unmod H2B variant; binder concentration: 50 nM
How it was run: (§1)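 Binding signal is the mean intensity of triplicate spots, min-max scaled within each library. Histone 13-mer peptide–cellulose conjugates were spotted in triplicate on nitrocellulose with a Cy3 tracer and blocked overnight at 4°C. Probing lasted 1 h at 4°C, either with biotin-labelled HaloTag reader fusions (10 nM to 1 μM) and streptavidin-Alexa Fluor 647 or with rabbit histone antibodies (1:10,000 to 1:2,000) and anti-rabbit Alexa 647. An Axon GenePix 4000B read signal at 635 nm and misprints at 532 nm.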

| Binder | peptide microarray binding signal |
| --- | --- |
| PDPAKSAPAPKKG [Unmod H2B variant P D P A K S A P A P K K G] | 0.0068 ± 0.00035 |
| VPKKGSKKAINKA [Unmod H2B variant V P K K G S K K A I N K A] | 0.00639 ± 0.00069 |

Same assay, conditions: peptide region: Unmod H2B variant; binder concentration: 500 nM

| Binder | peptide microarray binding signal |
| --- | --- |
| PDPAKSAPAPKKG [Unmod H2B variant P D P A K S A P A P K K G] | 0.00538 ± 0.00012 |
| VPKKGSKKAINKA [Unmod H2B variant V P K K G S K K A I N K A] | 0.0081 ± 0.00015 |

Each binder was assayed against HaloTag-ING2 PHD (mouse Ing2 200-280) in the same assay as above. Conditions: peptide region: Unmod H2B variant; binder concentration: 10 nM.
How it was run: as §1

| Binder | peptide microarray binding signal |
| --- | --- |
| PDPAKSAPAPKKG [Unmod H2B variant P D P A K S A P A P K K G] | 0.00358 ± 0.00019 |
| VPKKGSKKAINKA [Unmod H2B variant V P K K G S K K A I N K A] | 0.00263 ± 3.9e-05 |

Same assay, conditions: peptide region: Unmod H2B variant; binder concentration: 100 nM

| Binder | peptide microarray binding signal |
| --- | --- |
| PDPAKSAPAPKKG [Unmod H2B variant P D P A K S A P A P K K G] | 0.004039 ± 3.4e-05 |
| VPKKGSKKAINKA [Unmod H2B variant V P K K G S K K A I N K A] | 0.0056 ± 0.00078 |

The binders below were run against anti-H3K4me3 antibody ab8580 in the same assay as above. Conditions: peptide region: Unmod H2B variant; binder concentration: 1:2,000 dilution.
How it was run: as §1

| Binder | peptide microarray binding signal |
| --- | --- |
| PDPAKSAPAPKKG [Unmod H2B variant P D P A K S A P A P K K G] | 0.000868 ± 7.8e-05 |
| VPKKGSKKAINKA [Unmod H2B variant V P K K G S K K A I N K A] | 0.000529 ± 4.2e-05 |

Same assay, conditions: peptide region: Unmod H2B variant; binder concentration: 1:10,000 dilution

| Binder | peptide microarray binding signal |
| --- | --- |
| PDPAKSAPAPKKG [Unmod H2B variant P D P A K S A P A P K K G] | 0.00097 ± 9.9e-06 |
| VPKKGSKKAINKA [Unmod H2B variant V P K K G S K K A I N K A] | 0.000856 ± 8.9e-06 |

The binders below were run against anti-H3K9me3 antibody ab8898 in the same assay as above. Conditions: peptide region: Unmod H2B variant; binder concentration: 1:2,000 dilution.
How it was run: as §1

| Binder | peptide microarray binding signal |
| --- | --- |
| PDPAKSAPAPKKG [Unmod H2B variant P D P A K S A P A P K K G] | 0.000453 |
| VPKKGSKKAINKA [Unmod H2B variant V P K K G S K K A I N K A] | 0.000196 ± 2.1e-06 |

Same assay, conditions: peptide region: Unmod H2B variant; binder concentration: 1:10,000 dilution

| Binder | peptide microarray binding signal |
| --- | --- |
| PDPAKSAPAPKKG [Unmod H2B variant P D P A K S A P A P K K G] | 0.00075 ± 7.9e-06 |
| VPKKGSKKAINKA [Unmod H2B variant V P K K G S K K A I N K A] | 0.000461 ± 8.7e-06 |

Biological target: T1, HaloTag-ATRX ADD domain (163-292)
Test: as above
Conditions: peptide region: Unmod H2A variant; binder concentration: 50 nM
How it was run: as §1

| Binder | peptide microarray binding signal |
| --- | --- |
| RNDEELNKLLGRV [Unmod H2A variant R N D E E L N K L L G R V] | 0.0189 ± 0.0014 |
| GVLPNIQAVLLPK [Unmod H2A variant G V L P N I Q A V L L P K] | 0.0417 ± 0.0058 |
| VTIAQGGVLPNIQ [Unmod H2A variant V T I A Q G G V L P N I Q] | 0.0238 ± 0.001 |

Same assay, conditions: peptide region: Unmod H2A variant; binder concentration: 500 nM

| Binder | peptide microarray binding signal |
| --- | --- |
| RNDEELNKLLGRV [Unmod H2A variant R N D E E L N K L L G R V] | 0.00157 ± 0.00011 |
| GVLPNIQAVLLPK [Unmod H2A variant G V L P N I Q A V L L P K] | 0.0254 ± 0.026 |
| VTIAQGGVLPNIQ [Unmod H2A variant V T I A Q G G V L P N I Q] | 0.0447 ± 0.00046 |

Each binder was assayed against HaloTag-ING2 PHD (mouse Ing2 200-280) in the same assay as above. Conditions: peptide region: Unmod H2A variant; binder concentration: 10 nM.
How it was run: as §1

| Binder | peptide microarray binding signal |
| --- | --- |
| RNDEELNKLLGRV [Unmod H2A variant R N D E E L N K L L G R V] | 0.00269 ± 9.9e-05 |
| GVLPNIQAVLLPK [Unmod H2A variant G V L P N I Q A V L L P K] | 0.0142 ± 0.0058 |
| VTIAQGGVLPNIQ [Unmod H2A variant V T I A Q G G V L P N I Q] | 0.0169 ± 0.00042 |

Same assay, conditions: peptide region: Unmod H2A variant; binder concentration: 100 nM

| Binder | peptide microarray binding signal |
| --- | --- |
| RNDEELNKLLGRV [Unmod H2A variant R N D E E L N K L L G R V] | 0.0085 ± 0.00045 |
| GVLPNIQAVLLPK [Unmod H2A variant G V L P N I Q A V L L P K] | 0.0437 ± 0.0091 |
| VTIAQGGVLPNIQ [Unmod H2A variant V T I A Q G G V L P N I Q] | 0.0193 ± 0.0019 |

What follows are binders tested against anti-H3K4me3 antibody ab8580 in the same assay as above. Conditions: peptide region: Unmod H2A variant; binder concentration: 1:2,000 dilution.
How it was run: as §1

| Binder | peptide microarray binding signal |
| --- | --- |
| RNDEELNKLLGRV [Unmod H2A variant R N D E E L N K L L G R V] | 0.000189 ± 4.1e-06 |
| GVLPNIQAVLLPK [Unmod H2A variant G V L P N I Q A V L L P K] | 0.000944 ± 0.00025 |
| VTIAQGGVLPNIQ [Unmod H2A variant V T I A Q G G V L P N I Q] | 0.00821 ± 0.007 |

Same assay, conditions: peptide region: Unmod H2A variant; binder concentration: 1:10,000 dilution

| Binder | peptide microarray binding signal |
| --- | --- |
| RNDEELNKLLGRV [Unmod H2A variant R N D E E L N K L L G R V] | 0.0016 ± 9.6e-05 |
| GVLPNIQAVLLPK [Unmod H2A variant G V L P N I Q A V L L P K] | 0.0081 ± 0.0012 |
| VTIAQGGVLPNIQ [Unmod H2A variant V T I A Q G G V L P N I Q] | 0.00451 ± 0.0005 |

What follows are binders tested against anti-H3K9me3 antibody ab8898 in the same assay as above. Conditions: peptide region: Unmod H2A variant; binder concentration: 1:2,000 dilution.
How it was run: as §1

| Binder | peptide microarray binding signal |
| --- | --- |
| RNDEELNKLLGRV [Unmod H2A variant R N D E E L N K L L G R V] | 0.000604 ± 2e-05 |
| GVLPNIQAVLLPK [Unmod H2A variant G V L P N I Q A V L L P K] | 0.00384 ± 0.00031 |
| VTIAQGGVLPNIQ [Unmod H2A variant V T I A Q G G V L P N I Q] | 0.00338 ± 0.00037 |

Same assay, conditions: peptide region: Unmod H2A variant; binder concentration: 1:10,000 dilution

| Binder | peptide microarray binding signal |
| --- | --- |
| RNDEELNKLLGRV [Unmod H2A variant R N D E E L N K L L G R V] | 0.00173 ± 3.3e-05 |
| GVLPNIQAVLLPK [Unmod H2A variant G V L P N I Q A V L L P K] | 0.0113 ± 0.0018 |
| VTIAQGGVLPNIQ [Unmod H2A variant V T I A Q G G V L P N I Q] | 0.00306 |

— the supplement of paper PMC4022240
